This note sets out measurements from PubChem BioAssay (NCI).

The panel holds about 83,000 compounds, 20% with a hit somewhere; the sample as a whole holds those more often.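 The test compound was applied at a single concentration to cells in 96-well plates for 48 hours, and percent growth was recorded.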 Values without a mark were called inactive. Activity calls are given as the source filed them. How the source made its calls: active means growth percent below 10; inactive means the rest.

Assay in all cases: NCI-60 one-dose screen, 48 h (100 = growth as untreated, 0 = no growth, -100 = all killed)
What all share (details): 10 µM unless noted

Assay [1] deals with HCT-15 colon.
Assay [2] has as its system SNB-75 CNS.
Assay [3] has as its system SNB-19 CNS.
For assay [4], the system named is U251 CNS.
Assay [5] deals with PC-3 prostate.
In assay [6] the test system is SK-MEL-5 melanoma.
Assay [7] deals with UACC-62 melanoma.
Assay [8] relates to LOX IMVI melanoma.
Assay [9] has as its system SK-MEL-28 melanoma.
Assay [10] has as its system SK-MEL-2 melanoma.
The test system of assay [11] is EKVX NSCLC.
Assay [12] deals with SN12C renal.
Assay [13] has as its system UO-31 renal.
Assay [14] concerns TK-10 renal.
The test system of assay [15] is ACHN renal.
Assay [16] deals with CAKI-1 renal.
The test system of assay [17] is CCRF-CEM leukemia.
In assay [18] the test system is MOLT-4 leukemia.
The subject of assay [19] is A498 renal.

For the compound `O=C(CC12CC3CC(CC(C3)C1)C2)NCCOCCOCCOCCNC(=O)c1cc2c(o1)C(=O)c1ccccc1C2=O`, the growth is -78.5% (active) in [1]; -98.9% (active) in [2]; -0.887% (active) in [3]; -19.6% (active) in assay [4]; 13.1% in assay [5]; -98.4% (active) in [6]. For the same compound, the growth was -94.6% (active) in assay [7]; -52.4% (active) in assay [8]; -58.5% (active) in assay [9]; -27.6% (active) in assay [10]; -27.1% (active) in assay [11]; -90.7% (active) in assay [12]. Besides, the growth in assay [13] is -68.5% (active); in assay [14] it was -3.88% (active); in assay [15], -22.4% (active); in assay [16] it was -27% (active); in assay [17], 13%; in [18] it was 7.19% (active).
As to `CC(C)CCC[C@@H](C)[C@H]1CCC2C3=CCC4C(=O)C=CC(=O)C4C3CC[C@@]21C` (stereo partly drawn), the growth was 3.29% (active) in assay [1]; 7.34% (active) in [2]; 38.2% in assay [3]; 11.5% in assay [4]; 9.01% (active) in assay [5]; -48.5% (active) in assay [6]. The growth in assay [7] is 28.7%; in assay [8], -43.4% (active); in assay [9] it was 41.9%; in assay [10] it was -16.4% (active); in assay [11] it was -10% (active); in assay [12] it was 20.1%. In addition, the growth in assay [13] was -67.9% (active); in assay [14], -36.6% (active); in [15] it was 4.54% (active); in [16], -56.3% (active); in assay [19], -6.21% (active); in [17], 17%. Also, the growth in [18] was 10.4%.
For the compound `Cc1c(C(=O)O[C@H]2[C@@H]3[C@H](C)CC[C@H]3[C@]3(C)O[C@@]2(C2CCCCC2)C[C@H]3OC(=O)CO)ccc2ccccc12`, the growth in [1] is 14.2%; in assay [2] it was 82.6%; in assay [3] it was 60.8%; in assay [4], 4.41% (active); in assay [5], 9.25% (active); in [6], 68.6%. Besides, the growth is 61.3% in [7]; 59.7% in [9]; 40.3% in assay [10]; 41.8% in assay [11]; -1.88% (active) in [12]; -11.7% (active) in assay [13]. For the same compound, the growth in assay [14] is 59.8%; in [15], -36.4% (active); in [16], 0.73% (active); in assay [19], -76.6% (active); in assay [17], -4.66% (active).
In the case of `Cc1ccccc1NC(=O)CN(C)C`, the growth is 105% in assay [1]; 92.6% in assay [2]; 98.8% in assay [3]; 104% in assay [4]; 98.3% in [5]; 105% in assay [6]. Further, the growth in assay [7] was 99.3%; in assay [8], 99.9%; in assay [9], 96.9%; in [10] it was 84.8%; in [11] it was 108%; in [12] it was 97%. Moreover, the growth in [13] is 81.2%; in assay [14], 86.8%; in assay [15], 99.6%; in assay [16], 103%; in assay [19], 83.8%; in assay [17] it was 107%. For the same compound, the growth in assay [18] was 94.2%.
With `CCCc1cc(=O)oc2c3c(c4c(c12)OC(C)(C)C=C4)O[C@@H](C)[C@H](C)C3=O`, the growth in assay [1] is 98.1%; in [2], 87.7%; in assay [3], 93.6%; in assay [4] it was 65.7%; in assay [5] it was 40.7%; in assay [6] it was 32.1%. Besides, the growth in assay [7] was 66%; in assay [8], 81.2%; in assay [10] it was 97.1%; in assay [11], 63%; in [12], 82.7%; in [13], 71.9%. Also, the growth in assay [14] is 83.2%; in assay [15], 84.2%; in assay [16] it was 72.8%; in [17], 70.3%; in [18], 69.1%.
`COc1cc(-c2ncn(/C=C\c3nnco3)n2)cc(C(F)(F)F)c1`: the growth was 17.6% in [1]; 4.47% (active) in [2]; 23.3% in assay [3]; 14.7% in [4]; 33.6% in assay [5]; -11.8% (active) in assay [6]. The growth in [7] is 13.2%; in assay [8] it was -27.3% (active); in [9], 6.79% (active); in [10], -6.5% (active); in assay [11], 61.5%; in [12], 33.6%. Moreover, the growth is 18.3% in [13]; 34% in assay [14]; 27.7% in assay [15]; 26.1% in assay [16]; -33.9% (active) in assay [19]; 13.6% in assay [17]. In addition, the growth in [18] is 1.86% (active).
Regarding `CCCCCCNC(=O)c1cc(NCc2cc(O)ccc2O)ccc1O`, the growth was 34.6% in assay [1]; 45.7% in assay [2]; 99.7% in assay [3]; 67.3% in assay [4]; 42.6% in [5]; 90% in assay [6]. The growth was 56.3% in assay [7]; 67.7% in [8]; 101% in [9]; 95.5% in assay [10]; 66.6% in assay [11]; 56.3% in assay [12]. Besides, the growth in assay [13] was 34.4%; in assay [14] it was 68.6%; in assay [15], 57.1%; in [16], 56.3%; in assay [19], 99%; in [17], 5.38% (active). In [18], the growth was 12.5%.
With `O=C(Oc1ccc[nH]c1=O)c1cc([N+](=O)[O-])cc([N+](=O)[O-])c1`, the growth in assay [1] is 103%; in [2], 97.1%; in [3], 114%; in [4] it was 109%; in [6], 105%; in assay [7] it was 114%. In addition, the growth in [8] was 99.5%; in assay [9], 122%; in assay [10], -11.5% (active); in [11] it was 112%; in assay [13], 96.7%; in assay [14] it was 90.3%. Moreover, the growth is 107% in assay [15], 108% in assay [19] and 135% in assay [18].
